Inconclusive results are not listed. Where a call stands in place of a potency, no number is given. Calls of active or inactive are those of the source. Unless noted, calls follow the shape of the dose curve; as a rule, active = well fitted curve in the direction sought with a large enough effect; inconclusive = small, poorly fitted or top-dose-only effect, or another doubt; inactive = no such curve, though single readings can be large; an effect the other way counts as inactive or inconclusive.

Chain of 3',5'-cyclic-AMP phosphodiesterase 4B (Homo sapiens) (Q07343 whole entry, looked up): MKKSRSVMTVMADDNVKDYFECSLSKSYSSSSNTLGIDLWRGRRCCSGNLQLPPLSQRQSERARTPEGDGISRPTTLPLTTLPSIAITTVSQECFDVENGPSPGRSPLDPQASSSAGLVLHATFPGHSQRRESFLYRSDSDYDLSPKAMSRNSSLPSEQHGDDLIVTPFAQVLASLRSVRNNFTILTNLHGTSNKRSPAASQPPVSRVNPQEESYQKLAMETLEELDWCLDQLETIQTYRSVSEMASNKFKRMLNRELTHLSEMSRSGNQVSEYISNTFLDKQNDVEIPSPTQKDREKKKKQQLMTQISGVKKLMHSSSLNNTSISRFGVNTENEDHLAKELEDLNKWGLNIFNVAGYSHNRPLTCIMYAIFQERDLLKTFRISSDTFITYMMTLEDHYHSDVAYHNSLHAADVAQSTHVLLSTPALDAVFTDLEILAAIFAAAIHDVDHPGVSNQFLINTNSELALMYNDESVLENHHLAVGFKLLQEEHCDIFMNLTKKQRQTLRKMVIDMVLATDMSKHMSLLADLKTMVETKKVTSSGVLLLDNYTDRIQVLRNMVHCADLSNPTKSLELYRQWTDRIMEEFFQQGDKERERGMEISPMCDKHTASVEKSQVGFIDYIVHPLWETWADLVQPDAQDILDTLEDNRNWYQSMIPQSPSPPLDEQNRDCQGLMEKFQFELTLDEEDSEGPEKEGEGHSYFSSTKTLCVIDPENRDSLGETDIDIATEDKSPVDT
Chain of Cytochrome P450 2C9 (Homo sapiens) (P11712 whole entry, looked up): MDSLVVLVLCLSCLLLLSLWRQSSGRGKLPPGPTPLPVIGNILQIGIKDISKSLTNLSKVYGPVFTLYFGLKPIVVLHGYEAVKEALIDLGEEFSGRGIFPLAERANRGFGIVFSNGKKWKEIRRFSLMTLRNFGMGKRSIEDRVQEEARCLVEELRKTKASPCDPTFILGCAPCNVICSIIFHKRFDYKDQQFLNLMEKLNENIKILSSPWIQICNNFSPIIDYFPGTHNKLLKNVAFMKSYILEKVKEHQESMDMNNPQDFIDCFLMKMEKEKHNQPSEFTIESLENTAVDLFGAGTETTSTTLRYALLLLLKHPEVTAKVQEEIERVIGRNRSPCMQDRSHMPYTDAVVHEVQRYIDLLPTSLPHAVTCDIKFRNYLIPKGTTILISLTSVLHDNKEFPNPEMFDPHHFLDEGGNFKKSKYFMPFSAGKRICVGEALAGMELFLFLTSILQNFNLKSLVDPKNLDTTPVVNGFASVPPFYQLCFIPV
Chain of Guanine nucleotide-binding protein G(i) subunit alpha-1 (Homo sapiens) (P63096 whole entry, looked up): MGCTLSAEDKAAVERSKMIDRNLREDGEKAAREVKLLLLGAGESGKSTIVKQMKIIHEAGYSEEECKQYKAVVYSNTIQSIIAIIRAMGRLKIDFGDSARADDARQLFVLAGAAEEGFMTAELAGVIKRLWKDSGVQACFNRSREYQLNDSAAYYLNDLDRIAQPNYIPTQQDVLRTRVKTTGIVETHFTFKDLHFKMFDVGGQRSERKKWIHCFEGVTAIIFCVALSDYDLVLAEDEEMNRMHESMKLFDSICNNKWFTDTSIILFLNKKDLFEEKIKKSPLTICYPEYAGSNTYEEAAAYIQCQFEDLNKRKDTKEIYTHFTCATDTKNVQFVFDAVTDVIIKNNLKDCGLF
Chain of Cytochrome P450 2D6 (Homo sapiens) (P10635 whole entry, looked up): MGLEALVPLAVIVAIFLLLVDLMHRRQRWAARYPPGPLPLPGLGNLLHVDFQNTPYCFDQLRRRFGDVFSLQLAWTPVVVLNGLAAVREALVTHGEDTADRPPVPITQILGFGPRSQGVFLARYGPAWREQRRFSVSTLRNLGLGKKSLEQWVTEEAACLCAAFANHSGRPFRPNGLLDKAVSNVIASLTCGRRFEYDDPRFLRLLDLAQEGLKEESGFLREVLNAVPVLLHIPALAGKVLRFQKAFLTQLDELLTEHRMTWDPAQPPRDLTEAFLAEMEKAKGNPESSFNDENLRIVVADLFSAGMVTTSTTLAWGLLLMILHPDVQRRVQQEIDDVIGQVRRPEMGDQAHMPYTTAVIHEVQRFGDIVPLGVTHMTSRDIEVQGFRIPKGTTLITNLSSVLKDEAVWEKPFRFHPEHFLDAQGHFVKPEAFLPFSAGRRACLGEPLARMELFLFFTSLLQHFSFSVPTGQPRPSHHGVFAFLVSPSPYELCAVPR

The target of one experiment is 3',5'-cyclic-AMP phosphodiesterase 4B (Homo sapiens) (UniProt Q07343). Kind of experiment: qHTS Assay for Inhibitors of PDE-IV (AID 607; active = well fitted activation curve with a large enough effect in the main read-out, with a control signal flat, not every such curve was filed as active). Particulars: HEK293 ACTOne CNG channel cells, membrane potential fluorescence; series mostly up to 22.9 µM. In outline:
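The readout is membrane depolarisation from a cAMP-sensing CNG channel, detected with a potential dye at ex 535/em 590. Cells were HEK293-derived (endogenous PDE-IV) at 1000 cells/well, titrated up to 22.9 uM final.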
(Quantitative high-throughput screening tests each substance at several concentrations.)
Turning to `C[C@@H](CO)NC(=O)[C@H]1C=C2c3cccc4[nH]cc(c34)C[C@H]2N(C)C1`, the result was inactive. The same measure, in the same setting: in the case of `O=c1ccc2cc(O[C@@H]3O[C@@H](CO)[C@@H](O)[C@@H](O)[C@H]3O)c(O)cc2o1` it was “inactive”; in that of `CCN1C[C@@]2(COC(=O)c3ccccc3N3C(=O)C[C@H](C)C3=O)CC[C@H](OC)[C@@]34[C@@H]5CC6[C@@H](OC)C[C@@](O)([C@H]5[C@H]6OC)C(O)([C@@H]13)[C@@H](OC)[C@H]24`, “inactive”; in that of `Oc1cc2c(cc1O)[C@H]1c3ccccc3CN[C@H]1CC2`, “inactive”. Take `C=C(C)[C@H]1[C@H]2OC(=O)[C@@H]1[C@]1(O)C[C@H]3O[C@]34C(=O)O[C@H]2[C@]14C`: the molecule was classed as inactive. Consider `c1cc2cc(c1)C[n+]1ccc(c3ccccc31)NCc1ccc(cc1)CNc1cc[n+](c3ccccc13)C2`, for which the molecule was classed as inactive. On the same count and under the same terms, with `C[C@@H]1O[C@@H](O[C@H]2C[C@@H](O)[C@]3(CO)[C@@H]4[C@@H](O)C[C@]5(C)[C@H]([C@@H]6COC(=O)C6)CC[C@@]5(O)[C@H]4CC[C@@]3(O)C2)[C@H](O)[C@H](O)[C@@H]1O` the entry was “inactive”; with `CC[C@H](CO)NC(=O)[C@H]1C=C2c3cccc4[nH]cc(c34)C[C@H]2N(C)C1`, “inactive”. `CC(C)(O)[C@H]1[C@H]2OC(=O)[C@@H]1[C@]1(O)C[C@H]3O[C@]34C(=O)O[C@H]2[C@]14C`: the call was inactive. For the molecule `COC[C@H]1OC(=O)c2coc3c2[C@@]1(C)C1=C(C3=O)[C@H]2CCC(=O)[C@@]2(C)C[C@H]1OC(C)=O`, the outcome was inactive.

Regarding `C[C@H]1CC[C@@H]2[C@@H](C)C(=O)O[C@H]3O[C@@]4(C)CC[C@@H]1[C@]32OO4`, the outcome was inactive. As to `COc1cc2c(cc1OC)-c1c(OC)c(OC)c(CO)c3c1[C@H](C2)N(C)CC3`, the molecule was classed as inactive.

The next experiment concerns the target Guanine nucleotide-binding protein G(i) subunit alpha-1 (Homo sapiens) (UniProt P63096). Kind of experiment: qHTS Assay for Inhibitors of RGS12 GoLoco Motif Activity (Green Fluorophore) (AID 879). Also: potency is read from the fitted curve at half-maximal effect. Particulars: Galphai1/FITC-RGS12 GoLoco peptide, fluorescence polarization; series mostly up to 57.1 µM. In outline: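 A drop in FITC polarization marked displacement of the FITC-tagged RGS12 GoLoco peptide (10 nM) from Gαi1 (50 nM). Compounds were incubated 10 min at room temperature in Tris pH 7.5 buffer containing 150 mM NaCl, 0.1 mM GDP and 0.05% NP40; unlabeled peptide titration served as control.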
On to `NC(=O)c1ccc(OC[C@H](O)CN2CC=C(c3ccc(F)cc3)CC2)cc1`, for which the Potency result is “inactive”.

For `C[C@@H]1O[C@@H](O[C@H]2C[C@@H](O)[C@]3(CO)[C@@H]4[C@@H](O)C[C@]5(C)[C@H]([C@@H]6COC(=O)C6)CC[C@@]5(O)[C@H]4CC[C@@]3(O)C2)[C@H](O)[C@H](O)[C@@H]1O`, the Potency result was “inactive”. With `COC[C@H]1OC(=O)c2coc3c2[C@@]1(C)C1=C(C3=O)[C@H]2CCC(=O)[C@@]2(C)C[C@H]1OC(C)=O`, the Potency was 25.1 µM (active).

The next experiment concerns the target Cytochrome P450 2C9 (Homo sapiens) (UniProt P11712). Put plainly: qHTS Assay for Inhibitors and Substrates of Cytochrome P450 2C9 (AID 883). Also: nearly all actives have a fitted effect of over 60% in size. Also: potency is read from the fitted curve at half-maximal effect. Particulars: recombinant CYP2C9, luciferin-H luminescence, 60 min; series mostly up to 57.1 µM. Summed up:
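Luminescent read-out of deoxyluciferin hydroxylation, normalized to 57uM sulphaphenazole (AC100). Reaction: 10nM enzyme, 100uM Luciferin-H (equal to KM), 25mM KPO4, 10 min compound preincubation, then 60 min with NADPH regeneration, both at 37C.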
Turning to `C[C@@H](CO)NC(=O)[C@H]1C=C2c3cccc4[nH]cc(c34)C[C@H]2N(C)C1`, the Potency entry is “inactive”. Regarding `CC1=CC(=O)C2=C(C)C[C@H](O)[C@@H]3[C@@H](OC(=O)[C@H]3C)[C@H]12`, the Potency entry is “inactive”.

`COC1=C[C@H]2[C@@H]3Cc4ccc(OC)c(O)c4[C@@]2(CCN3C)CC1=O`: the Potency entry was “inactive”. For the molecule `COc1cc2c(cc1O)CCN[C@H]2C`, the Potency result is “inactive”. For `CCN1C[C@@]2(COC(=O)c3ccccc3N3C(=O)C[C@H](C)C3=O)CC[C@H](OC)[C@@]34[C@@H]5CC6[C@@H](OC)C[C@@](O)([C@H]5[C@H]6OC)C(O)([C@@H]13)[C@@H](OC)[C@H]24`, the Potency result is “inactive”. On to `c1cc2c(cc1[C@H]1OC[C@H]3[C@@H]1CO[C@H]3c1ccc3c(c1)OCO3)OCO2`, for which the Potency is 3.98 µM (active).

Consider `OC[C@H]1CCCN2CCCC[C@@H]12`, for which the Potency entry is “inactive”.

In the case of `C[C@H]1C(=O)O[C@H]2CCN3CC=C(COC(=O)[C@](C)(O)[C@@]1(C)O)[C@H]23`, the Potency entry is “inactive”. Still for that read-out and setting: with `CC[C@H]1CN2CC[C@@H]1C[C@@H]2[C@H](O)c1ccnc2ccccc12` the entry was “inactive”; with `C[C@@]12CCC[C@](C)(C(=O)O)[C@@H]1CCc1ccc(O)cc12`, “inactive”; with `c1cc2cc(c1)C[n+]1ccc(c3ccccc31)NCc1ccc(cc1)CNc1cc[n+](c3ccccc13)C2`, 2.51 µM (active). Regarding `CO[C@@H](C)[C@](O)(C(=O)OC1=CCN2CC[C@H](O)[C@H]12)C(C)C`, the Potency result is “inactive”. Same read-out and setting: with `C[C@@H]1CCC/C=C\[C@H]2C[C@H](O)C[C@@H]2[C@H](O)/C=C\C(=O)O1` the entry was “inactive”; with `C[C@H]1CC[C@]2(NC1)O[C@@H]1C[C@@H]3[C@@H]4CC=C5C[C@H](O)CC[C@@]5(C)[C@H]4CC[C@@]3(C)[C@H]1[C@@H]2C`, “inactive”.

`COc1cc2c(cc1OC)-c1c(O)c(OC)cc3c1[C@@H](C2)N(C)CC3`: the Potency result was “inactive”. As for `COc1cc2c(cc1OC)-c1c(OC)c(OC)c(CO)c3c1[C@H](C2)N(C)CC3`, the Potency entry was “inactive”. For `CC[C@@H]1CN2CC[C@@H]1C[C@H]2[C@@H](O)c1ccnc2ccc(OC)cc12`, the Potency entry is “inactive”.

The next experiment addresses Cytochrome P450 2D6 (Homo sapiens) (UniProt P10635). Kind of experiment: qHTS Assay for Inhibitors and Substrates of Cytochrome P450 2D6 (AID 891). Also: nearly all actives have a fitted effect of over 60% in size. Also: potency is read from the fitted curve at half-maximal effect. Particulars: recombinant CYP2D6, luciferin-ME EGE luminescence; series mostly up to 57.1 µM. In outline:
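Luminescent read-out of luciferin formed by 5 nM human CYP2D6 demethylating 30 uM Luciferin-ME EGE (Km level) over 60 min at room temperature after NADPH regeneration addition. Data normalized to full inhibition by 1.43 uM quinidine.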
`C[C@@H](CO)NC(=O)[C@H]1C=C2c3cccc4[nH]cc(c34)C[C@H]2N(C)C1`: the Potency was 12.6 µM (active). Consider `CC1=CC(=O)C2=C(C)C[C@H](O)[C@@H]3[C@@H](OC(=O)[C@H]3C)[C@H]12`, for which the Potency result was “inactive”.

In the case of `CCN(CC)c1ncnc2c1ncn2[C@@H]1O[C@@H](COP(=O)(O)OP(=O)(O)C(Br)(Br)P(=O)(O)O)[C@H](O)[C@H]1O`, the Potency is 0.631 µM (active). Regarding `CCN1C[C@@]2(COC(=O)c3ccccc3N3C(=O)C[C@H](C)C3=O)CC[C@H](OC)[C@@]34[C@@H]5CC6[C@@H](OC)C[C@@](O)([C@H]5[C@H]6OC)C(O)([C@@H]13)[C@@H](OC)[C@H]24`, the Potency result was “inactive”. On to `c1cc2c(cc1[C@H]1OC[C@H]3[C@@H]1CO[C@H]3c1ccc3c(c1)OCO3)OCO2`, for which the Potency is 15.8 µM (active).

`OC[C@H]1CCCN2CCCC[C@@H]12`: the Potency result was “inactive”.

In the case of `CC(C)[C@]1(NC(=O)[C@H]2C=C3c4cccc5[nH]cc(c45)C[C@H]3N(C)C2)O[C@@]2(O)[C@H]3CCCN3C(=O)[C@H](Cc3ccccc3)N2C1=O`, the Potency result is “inactive”.

In the case of `C[C@H]1C(=O)O[C@H]2CCN3CC=C(COC(=O)[C@](C)(O)[C@@]1(C)O)[C@H]23`, the Potency entry is “inactive”.

On to `CC[C@H]1CN2CC[C@@H]1C[C@@H]2[C@H](O)c1ccnc2ccccc12`, for which the Potency was 3.16 µM (active).

Turning to `CCCCCC[C@H]1C(=O)O[C@@H](C)[C@H](NC(=O)c2cccc(NC=O)c2O)C(=O)O[C@@H](C)[C@@H]1OC(=O)CC(C)C`, the Potency entry is “inactive”.

With `C[C@@]12CCC[C@](C)(C(=O)O)[C@@H]1CCc1ccc(O)cc12`, the Potency entry is “inactive”. The same measure, in the same setting: with `CO[C@@H](C)[C@](O)(C(=O)OC1=CCN2CC[C@H](O)[C@H]12)C(C)C` the entry was “inactive”. Still for that read-out and setting: with `C[C@@H]1CCC/C=C\[C@H]2C[C@H](O)C[C@@H]2[C@H](O)/C=C\C(=O)O1` the entry was “inactive”; with `C[C@H]1CC[C@]2(NC1)O[C@@H]1C[C@@H]3[C@@H]4CC=C5C[C@H](O)CC[C@@]5(C)[C@H]4CC[C@@]3(C)[C@H]1[C@@H]2C`, “inactive”. In the case of `COc1cc2c(cc1OC)-c1c(O)c(OC)cc3c1[C@@H](C2)N(C)CC3`, the Potency is 15.8 µM (active). On the same count and under the same terms, with `COc1cc2c(cc1OC)-c1c(OC)c(OC)c(CO)c3c1[C@H](C2)N(C)CC3` the entry was “inactive”; with `CC[C@@H]1CN2CC[C@@H]1C[C@H]2[C@@H](O)c1ccnc2ccc(OC)cc12`, 0.0016 µM (active).

The record behind these values is PubChem BioAssay (NCATS).
